Source: PubChem BioAssay AID1022 (Emory University Molecular Libraries Screening Center, 2008)
Among all 220,000 compounds or so, about 3,300 (1.5%) were called active. Shown is part of a subset that was picked to be rich in actives. A number with no mark means an inactive call.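 Rule for the calls: active = compounds that cut the protein-peptide binding signal by more than 50% relative to plate controls in a single-dose test; inactive = the rest.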

target: Induced myeloid leukemia cell differentiation protein Mcl-1 (Homo sapiens) (UniProt Q07820); test: disruptors of Mcl-1 and Noxa BH3 peptide – biochemical, TR-FRET, 1536-well, primary screen (AID 1022); conditions: TR-FRET Mcl-1/Noxa peptide binding, 2 h; at 21.7 µM; active compounds read high;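 note: His-tagged Mcl-1 with rhodamine Noxa BH3 peptide and terbium anti-His antibody; 0% = Mcl-1 plus Noxa peptide wells and 100% = peptide-only wells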
Sequence (Q07820 whole entry, looked up): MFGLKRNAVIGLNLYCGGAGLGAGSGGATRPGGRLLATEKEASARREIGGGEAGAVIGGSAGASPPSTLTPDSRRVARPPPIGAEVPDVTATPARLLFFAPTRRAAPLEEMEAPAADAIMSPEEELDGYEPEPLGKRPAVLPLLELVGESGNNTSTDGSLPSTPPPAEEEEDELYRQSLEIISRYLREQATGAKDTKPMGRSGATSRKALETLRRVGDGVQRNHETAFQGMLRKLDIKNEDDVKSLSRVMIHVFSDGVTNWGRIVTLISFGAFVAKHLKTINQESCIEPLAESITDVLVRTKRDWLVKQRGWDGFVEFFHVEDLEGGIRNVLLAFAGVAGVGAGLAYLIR

SMILES	inhibition
CCCCCCCCCCCCn1ccc(=N)cc1	2.41%
COc1cccc(CN2CCCC(C(=O)c3ccccc3SC)C2)c1O (stereo not given)	16.2%
O=C1NC(=O)N(Cc2ccco2)C(=O)/C1=C\c1ccc(-c2ccc(F)cc2)o1	69.5% (active)
Cc1ccc(-n2c(O)c(C=NCC3CCCO3)c(=O)[nH]c2=O)c(C)c1 (stereo not given)	-16.8%
O=C(O)CCn1cc(C=C2C(=O)NC(=S)NC2=O)c(-c2cccc(Br)c2)n1	93.9% (active)
CCOc1cccc(=NC2CCCCC2)c2c(C)[nH]c(C)c12	23.3%
Cc1cc(/C=C2/C(=O)NC(=O)N(Cc3ccco3)C2=O)c(C)n1-c1ccc(C(=O)O)cc1	27.4%
CN(C)CC1CCCCC1=O (stereo not given)	21.8%
CSc1ccc(C(=O)C2CCCN(Cc3ccn[nH]3)C2)cc1 (stereo not given)	16.2%
CCCCC(=O)N/N=C/c1c(O)n(-c2ccccc2)c(=O)[nH]c1=O	-147%
O=C1NC(=O)N(c2ccccc2)C(=O)/C1=C/c1ccc([N+](=O)[O-])s1	45.5%
COc1cccc(N2C(=O)NC(=O)/C(=C\c3ccc([N+](=O)[O-])s3)C2=O)c1	59.7% (active)
c1cc2c(cc1[C@H]1OC[C@H]3[C@@H]1CO[C@@H]3c1ccc3c(c1)OCO3)OCO2	1.72%
O=C1NC(=O)N(CCc2ccc(F)cc2)C(=O)/C1=C/C=C/c1ccccc1	6.31%
Cc1cccc(N2C(=O)NC(=O)/C(=C\c3cnn(-c4ccccc4)c3)C2=O)c1	29.4%
CNC(=O)O/N=C(\N)Cc1csc2ccccc12	-19.1%
O=c1[nH]c(=O)n(CCc2ccccc2)c(O)c1/C=N/N1CCOCC1	6.09%
O=C1NC(=O)N(c2ccc(F)cc2)C(=O)/C1=C/c1ccc2c(c1)CCCN2Cc1ccccc1	67.7% (active)
O=C1NC(=O)N(Cc2ccco2)C(=O)/C1=C\c1cccn1CCOc1ccccc1	3.37%
Cc1c(C(=O)O)cccc1-n1c(C)cc(/C=C2\C(=O)NC(=O)N(c3ccc4c(c3)OCO4)C2=O)c1C	14.7%
